In the assay the target is human Mitogen-Activated Protein Kinase 11 (MAPK 11), MAPK11 (gene 5600) (UniProt Q15759). The assay can be described thus: NVS_ENZ_hMAPK11: NovaScreen (NVS) Enzymatic Assay for human Mitogen-Activated Protein Kinase 11 (MAPK 11). Here is the method: NVS_ENZ_hMAPK11 is a biochemical, single-readout assay that uses extracted gene-proteins in a cell-free assay. Measurements were taken 0 hour after chemical dosing in a 384-well plate.NVS_ENZ_hMAPK11 is one of one assay component(s) measured or calculated from the NVS_ENZ_hMAPK11 assay. It is designed to make measurements of enzyme activity, a form of enzyme reporter, as detected with fluorescence intensity signals by Fluorescence and electrophoretic mobility shift technology.Data from the assay component NVS_ENZ_hMAPK11 was analyzed into 1 assay endpoint. This assay endpoint, NVS_ENZ_hMAPK11, was analyzed in the positive analysis fitting direction relative to DMSO as the negative control and baseline of activity. Using a type of enzyme reporter, loss-of-signal activity can be used to understand changes in the enzymatic activity as they relate to the gene MAPK11. Furthermore, this assay endpoint can be referred to as a primary readout, because this assay has produced multiple assay endpoints where this one serves a enzymatic activity function. To generalize the intended target to other relatable targets, this assay endpoint is annotated to the kinase intended target family, where the subfamily is serine/threonine kinase.
Binding assays used specific radioligands (tritiated, iodinated) with non-radioactive competitive displacement ligands in agonist or antagonist protocols (as indicated) and various reference compounds and inhibitors to titrate specific binding to receptors and transporters. Most enzyme assays (CYPs, kinases, phosphatases, proteases, HDACs) used recombinant protein and specific substrates (fluorescence mostly, some colorimetric and radioactive) and inhibitors, followed by a biochemical separation of substrate and product. All assays for the biochemical HTS were initially run in duplicate at a single concentration (10 uM for CYP450 assays and 25 uM for all others). Assay-chemical combinations meeting a pre-defined threshold (e.g., 30% inhibition and other criteria defined below) were then run in singleton concentration-response format with maximum concentration of 20 uM for CYPs and 50 uM for all others. Each assay was run with positive and negative controls, and concurrent controls on every plate. The follow-up (secondary) screen tested active chemical-pairs in concentration series, as well as a few additional assays not tested in the primary screen, some selected negative inactives, and several cases re-run in the concentration series for confirmatory purposes.

Each structure is given as a SMILES string. Activity calls are given as the source filed them. How the source made its calls: active means hit-call score of the fitted dose curve at least 0.9, where 1 is the maximum; inactive means score below 0.9.

human Mitogen-Activated Protein Kinase 11 (MAPK 11), MAPK11 (gene 5600), sequence (Q15759 whole entry, looked up): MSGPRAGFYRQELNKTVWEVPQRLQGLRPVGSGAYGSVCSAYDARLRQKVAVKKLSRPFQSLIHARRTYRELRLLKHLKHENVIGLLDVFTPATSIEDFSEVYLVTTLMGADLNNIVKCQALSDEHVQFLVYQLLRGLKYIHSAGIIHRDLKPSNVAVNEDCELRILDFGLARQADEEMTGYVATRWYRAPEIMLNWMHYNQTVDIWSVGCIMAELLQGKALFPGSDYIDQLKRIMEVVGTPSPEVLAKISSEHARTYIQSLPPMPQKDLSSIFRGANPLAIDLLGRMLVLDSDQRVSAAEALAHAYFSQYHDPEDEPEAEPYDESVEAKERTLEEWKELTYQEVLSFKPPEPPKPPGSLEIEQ

With `CC(C)(c1ccc(O)cc1)c1ccc(O)cc1`, the compound was classed as inactive.
As to `CCCCC(CC)COC(=O)c1ccccc1C(=O)O` (stereo unspecified), the compound was called inactive.
Consider `S=C(S)NCCNC(=S)S.[Mn+2].[S-]C([S-])=NCCN=C([S-])[S-].[Zn+2]`, for which the AC50 (in general, the concentration giving half of the maximal activity seen) was 16.6 µM (active).
Regarding `C#CCOC(=O)[C@@H](C)Oc1ccc(Oc2ncc(Cl)cc2F)cc1`, the result was inactive.
For the compound `S=C([S-])NCCNC(=S)[S-].[Mn+2]`, the AC50 is 24.4 µM (active).
As to `COCCO`, the call was inactive.
